Experimental data: the supplement of paper PMC12636033
± gives the standard deviation of the averaged measurements. Over roughly 33,000 sequences, “E-score (rank enrichment, -0.5 to 0.5)” has its median near -0.0043; the highest 2% begin near 0.24. The full list was thinned out, with the highest values kept by preference.

Each sequence was assayed on 2Sp-muMax20 (muMax20 with two 2,6-bis(methyl)pyridine Cys staples) (assay: PBM 8-mer E-score (E-score (rank enrichment, -0.5 to 0.5)); higher = stronger preferential binding).
Procedure: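 Protein binding microarray (universal PBM chip covering all 10-mers in fixed probe flanks) with chemically synthesized human Max(13-93) bHLH-LZ analogs (not full-length Max) bearing noncanonical residues (hArg, Tha, Aib, Nle at 65) and aromatic Cys staples. Read-out per 8-mer (and its reverse complement): E-score (rank-based enrichment, -0.5 to 0.5) and Z-score of median probe intensity.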

| Sequence | PBM 8-mer E-score |
| --- | --- |
| CAACCAAC | -0.132 ± 0.022 |
| CCAAACGA | -0.105 ± 0.068 |
| GCCTCCCA | -0.214 ± 0.05 |
| CATGCACC | 0.161 ± 0.0063 |
| GCCACCCC | -0.0325 ± 0.055 |
| GGTTGCAA | 0.0477 ± 0.016 |
| AAGCGCTA | 0.0638 ± 0.1 |
| CATATTTA | 0.228 ± 0.01 |
| GGGATCGA | 0.0419 ± 0.04 |
| GGTTGGCA | -0.0827 ± 0.032 |
| CCTAAATA | 0.125 ± 0.0015 |
| ATATCTCC | 0.197 ± 0.016 |
| CAATATTC | 0.0714 ± 0.068 |
| CGCTTTAG | 0.0627 ± 0.011 |
| CCATTCGC | -0.13 ± 0.11 |
| CAATGTGA | 0.146 ± 0.013 |
| AACAATAA | 0.134 ± 0.036 |
| CCATCTTA | -0.102 ± 0.052 |
| ATGCGTAG | 0.259 ± 0.071 |
| CCACGTAG | -0.11 ± 0.053 |
| CAAATGAG | 0.0988 ± 0.053 |
| TCATGCAA | 0.219 ± 0.014 |
| GCTTACGA | 0.0276 ± 0.057 |
| GTATATTA | 0.243 ± 0.0031 |
| AGCGGGGC | -0.0319 ± 0.078 |

| Sequence | PBM 8-mer E-score |
| --- | --- |
| TCCAACGA | -0.0483 ± 0.18 |
| AGCATGAT | 0.131 ± 0.051 |
| CATAATAA | 0.0619 ± 0.015 |
| ATTTGGGG | 0.253 ± 0.052 |
| AGGGCGGC | -0.0202 ± 0.17 |
| TCACGTAA | -0.0172 ± 0.028 |
| CTGGATCA | -0.158 ± 0.033 |
| ACGATGAT | 0.0729 ± 0.0089 |
| CTATGACA | 0.106 ± 0.0052 |
| GCGAGGTA | -0.144 ± 0.19 |
| GGTATCTA | -0.00749 ± 0.008 |
| CTGTCATA | 0.179 ± 0.043 |
| CAGTGGCA | -0.004 ± 0.031 |
| AAAATTAG | 0.129 ± 0.0083 |
| CTCTCTCC | -0.18 ± 0.14 |
| CATAATGG | 0.153 ± 0.026 |
| CTGTATTA | 0.141 ± 0.0065 |
| ATTATATG | 0.198 ± 0.017 |
| CCTAATTA | 0.0904 ± 0.21 |
| ATATTAAC | 0.182 ± 0.0085 |
| GTATAAAC | 0.0938 ± 0.044 |
| ATATTTAA | 0.334 ± 0.019 |
| ATTGGGGC | 0.253 ± 0.019 |
| CTTGATAA | 0.0868 ± 0.0083 |
| CACGCGAG | 0.26 ± 0.025 |

| Sequence | PBM 8-mer E-score |
| --- | --- |
| TAGTTATA | 0.255 ± 0.0097 |
| GCCACTTA | 0.0747 ± 0.039 |
| AGCTGTGG | -0.0756 ± 0.04 |
| CCATAGTA | 0.144 ± 0.0076 |
| ACGGGATA | 0.146 ± 0.0045 |
| AAGCGCTC | 0.0083 ± 0.034 |
| GTCCTGCA | -0.0516 ± 0.027 |
| TCAGGGGA | 0.143 ± 0.019 |
| CCCCTCCC | 0.311 ± 0.014 |
| AGGGTATG | 0.178 ± 0.066 |
| AACACTCC | -0.151 ± 0.012 |
| CATATAAA | 0.323 ± 0.008 |
| GGTGGGTA | 0.249 ± 0.035 |
| GAAAAGGC | 0.308 ± 0.013 |
| ATGATAGA | 0.079 ± 0.01 |
| ACAGATGT | 0.0497 ± 0.021 |
| CATCCCCA | 0.145 ± 0.0068 |
| AGTACACA | 0.196 ± 0.098 |
| CTATAATA | 0.0904 ± 0.023 |
| AATCACGA | -0.0412 ± 0.011 |
| ATGTACTA | 0.258 ± 0.061 |
| AGCGCCAC | -0.0643 ± 0.017 |
| ACCCTCCA | 0.168 ± 0.0021 |
| ATCTGACA | -0.0699 ± 0.061 |
| ACCAAGGG | -0.132 ± 0.035 |

| Sequence | PBM 8-mer E-score |
| --- | --- |
| CCATATGG | 0.295 ± 0.008 |
| CAATAGAA | 0.0449 ± 0.032 |
| AATAATAG | 0.137 ± 0.084 |
| ATAGTATC | 0.0888 ± 0.11 |
| TGGTGTAA | 0.135 ± 0.039 |
| CCCATAGA | 0.11 ± 0.015 |
| GACGTGTA | -0.0461 ± 0.043 |
| GTTAACAA | 0.239 ± 0.026 |
| TCCCTCCA | -0.114 ± 0.086 |
| AATTAATC | 0.207 ± 0.009 |
| GCATAGTA | 0.273 ± 0.032 |
| CCCCATAA | 0.254 ± 0.037 |
| AATATGGC | 0.302 ± 0.044 |
| AGATAAAC | 0.00083 ± 0.061 |
| AGTAGAAA | 0.142 ± 0.006 |
| ACCCCCAC | -0.19 ± 0.027 |
| AAAGGGGT | 0.123 ± 0.013 |
| GTTATAAC | 0.16 ± 0.047 |
| CTTCTTTC | -0.118 ± 0.046 |
| AAAATAGA | 0.242 ± 0.0042 |
| ATATGATA | 0.2602 ± 0.0017 |
| TGGCGTAA | 0.0766 ± 0.16 |
| GCACCTAC | -0.194 ± 0.0063 |
| TCGCCCAA | 0.0937 ± 0.081 |
| CACAGGGC | -0.258 ± 0.027 |

| Sequence | PBM 8-mer E-score |
| --- | --- |
| ATAACGTG | 0.293 ± 0.018 |
| CTCATTAC | 0.197 ± 0.087 |
| CATGTGGC | 0.173 ± 0.13 |
| CCCCAGTC | 0.0489 ± 0.031 |
| CCTCCCCA | 0.31 ± 0.028 |
| CATGCGAG | 0.165 ± 0.062 |
| CGTTGAAC | -0.0586 ± 0.068 |
| CGTGAAAA | 0.109 ± 0.014 |
| CTTAATGC | 0.25 ± 0.014 |
| ATCTAAGA | -0.0722 ± 0.047 |
| ATACAGCG | -0.089 ± 0.017 |
| CGTCCTAG | -0.188 ± 0.035 |
| ATCGATCA | 0.0704 ± 0.044 |
| CACGCGTG | 0.376 ± 0.015 |
| GCACGTTA | 0.113 ± 0.039 |
| GTGTAATA | 0.162 ± 0.042 |
| CGAACCTA | -0.123 ± 0.015 |
| CAAAATTA | 0.15 ± 0.063 |
| ATGTTAAC | 0.322 ± 0.023 |
| ATACTTGG | 0.0935 ± 0.004 |
| CGTCGCGA | 0.00718 ± 0.059 |
| CATTTAAA | 0.239 ± 0.026 |
| ATATATGG | 0.285 ± 0.018 |
| ATCTAGTA | 0.0613 ± 0.095 |
| GCGCGCGC | 0.361 ± 0.053 |

| Sequence | PBM 8-mer E-score |
| --- | --- |
| TACCCTGA | 0.0285 ± 0.0041 |
| CTACCGGA | -0.147 ± 0.0082 |
| CACCCACC | 0.0762 ± 0.08 |
| GCGTGTTA | 0.103 ± 0.02 |
| GGTAGCAA | 0.163 ± 0.004 |
| ATACTGAC | 0.0362 ± 0.0098 |
| GATACGGC | -0.079 ± 0.018 |
| GTATAATA | 0.26 ± 0.018 |
| CTCCTGCA | -0.0859 ± 0.085 |
| TAGTCAAA | 0.27 ± 0.033 |
| ATGGTGCG | -0.0695 ± 0.038 |
| ATTACAGA | -0.0244 ± 0.14 |
| ACCCCAGA | 0.102 ± 0.066 |
| GATGCGTA | 0.12 ± 0.027 |
| GCGGCAGA | -0.228 ± 0.049 |
| CGCCTATC | 0.0914 ± 0.054 |
| CTACGTGA | -0.0272 ± 0.054 |
| AAATTATG | 0.134 ± 0.036 |
| CACTATAG | 0.243 ± 0.038 |
| CCCCCACG | 0.0635 ± 0.0042 |
| CATTAAGA | 0.237 ± 0.056 |
| GACATGTA | 0.217 ± 0.066 |
| GGCGAACA | -0.00568 ± 0.13 |
| CATATAGG | 0.145 ± 0.0097 |
| AAGGGGGG | -0.275 ± 0.053 |

| Sequence | PBM 8-mer E-score |
| --- | --- |
| ATCTAGTC | -0.00402 ± 0.0038 |
| AAATAAAA | 0.175 ± 0.059 |
| CGCTACCA | -0.1194 ± 0.00063 |
| ACGAACTC | -0.159 ± 0.021 |
| CTATATGA | 0.145 ± 0.07 |
| AGAGCCAA | 0.00188 ± 0.0012 |
| AGTCACGG | -0.147 ± 0.052 |
| CAAAGGCC | 0.0557 ± 0.1 |
| ATCACGAG | -0.0973 ± 0.13 |
| AGCCCGTA | -0.23 ± 0.063 |
| ATATGACA | 0.25 ± 0.012 |
| ATTGCAAC | 0.0277 ± 0.07 |
| AATCATGT | 0.239 ± 0.04 |
| AGATGTAT | 0.167 ± 0.023 |
| CTTAAATA | 0.139 ± 0.098 |
| GCTAGACC | -0.164 ± 0.049 |
| AGAAGCGA | -0.0304 ± 0.05 |
| AGTAGGGC | 0.0658 ± 0.099 |
| GAGCCGAA | -0.123 ± 0.12 |
| CAAATTTG | 0.117 ± 0.032 |
| CTCCCCCC | -0.0388 ± 0.051 |
| GCACAACA | 0.245 ± 0.044 |
| TACGTGAA | 0.0426 ± 0.043 |
